Source: PubChem BioAssay (NCI)
This is part of a sample that, as a whole, favours compounds with a hit. Of some 83,000 tested, about 20% had one in any assay.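 How to read the values: 0–100, growth inhibition (40 = 60% inhibited); 0, no net growth; -100 to 0, cell death (-40 = 40% of starting cells died; -100 = all dead).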 Unmarked numbers belong to inactive results. Active and inactive are the calls of the source. Rule for the calls: active = growth percent below 10; inactive = the rest.

Key:
Assay in all cases: NCI-60 one-dose screen, 48 h (100 = growth as untreated, 0 = no growth, -100 = all killed)
Details in all cases: 10 µM unless noted
NCI-H23 lung = test system: NCI-H23 lung
NCI-H226 lung = test system: NCI-H226 lung
NCI-H322M lung = test system: NCI-H322M lung
HOP-62 NSCLC = test system: HOP-62 NSCLC
NCI-H460 lung = test system: NCI-H460 lung
HOP-92 NSCLC = test system: HOP-92 NSCLC
NCI-H522 lung = test system: NCI-H522 lung
A549/ATCC NSCLC = test system: A549/ATCC NSCLC
786-0 renal = test system: 786-0 renal
COLO 205 colon = test system: COLO 205 colon

SMILES | growth (NCI-H23 lung) | growth (NCI-H226 lung) | growth (NCI-H322M lung) | growth (HOP-62 NSCLC) | growth (NCI-H460 lung) | growth (HOP-92 NSCLC) | growth (NCI-H522 lung) | growth (A549/ATCC NSCLC) | growth (786-0 renal) | growth (COLO 205 colon)
CCNC(=O)c1[nH]cc(-c2ccc(OC)cc2)c1-c1cc(OC)c(OC)c(OC)c1 | 60.3% | 83% | 51.6% | 45% | 13.7% | 8.85% (active) | 17.6% | 51.1% | 47.5% | 32.5%
O=C1C(=O)c2c(nc3ncccn23)-c2ccccc21 | -49.4% (active) | -83.2% (active) | -96.7% (active) | -90.4% (active) | -49.3% (active) | -84.1% (active) | -60.7% (active) | -35.6% (active) | -94.9% (active) | -70.7% (active)
COc1ccc2nc(N=Nc3c(O)ccc4ccccc34)sc2c1 | 31.6% | 55% | 43.8% | 30.2% | 6.32% (active) | 60.9% | 61.2% | 24.6% | 14.7% | 33.1%
CCOC(=O)C1CC(=O)c2cc(OC)c(OC)cc2C1 (stereo not given) | 101% | 92.6% | 123% | 96% | 110% | 84% | 84.9% | 100% | 96.2% | 127%
COc1ccc(C(=O)/C=C/c2c(OC)cc(OC)cc2OC)c(OC)c1 | 26.1% | 69.5% | 56.2% | 40.4% | 8.76% (active) | 31.5% | -6.76% (active) | 31.6% | 26.2% | 8.18% (active)
O=C(Nc1nc2ccc(S(=O)(=O)Nc3ccc(C4(C(F)(F)F)CC4)cc3)cc2[nH]1)c1cnccn1 | 43.6% | 54.1% | 46.6% | 51.5% | 8.38% (active) | 39.3% | 26.9% | 35.1% | 33.9% | 35.1%
CC(C)CCSc1nc(NNC(N)=O)c(C#N)c(-c2ccccc2)n1 | 91.3% | 96.6% | 106% | 105% | 112% | 86.1% | 97.4% | 106% | 75.2% | 121%
CN(C)CCCn1c2c(c3ccc(-c4ccn[nH]4)cc3c1=O)C(=O)c1ccccc1-2 | 21.6% | 6.87% (active) | 81.9% | 5.59% (active) | 1.55% (active) | 34.1% | 25.9% | 0.619% (active) | 2.46% (active) | 43%
CC(C)(C)CC(C)(C)Nc1c(-c2ccc(C(F)(F)F)cc2)nc2cnccn12 | 82.4% | 92.5% | 103% | 92.7% | 89.5% | 82.6% | 67.4% | 83.1% | -12.3% (active) | 96%
C=C1C(=O)O[C@H]2[C@H]1CC/C(COC(=O)CCCCCC(=O)OC/C1=C/CC[C@@]3(C)O[C@H]3[C@H]3OC(=O)C(=C)[C@@H]3CC1)=C\CC[C@@]1(C)O[C@@H]21 | 9.16% (active) | 52% | 86.3% | 85.6% | 76.4% | -1.51% (active) | -72.5% (active) | 80.6% | 7.09% (active) | -38.4% (active)
C#Cc1cccc(NC(=O)Nc2ccc(NC(=O)CCl)cc2)c1 | -66.6% [8.25 µM] (active) | -27.4% [8.25 µM] (active) | 86.8% [8.25 µM] | -6.94% [8.25 µM] (active) | -23.9% [8.25 µM] (active) | -66.5% [8.25 µM] (active) | -70.8% [8.25 µM] (active) | 45.3% [8.25 µM] | -71.5% [8.25 µM] (active) | -58.2% [8.25 µM] (active)
Cc1cc(C(=O)Nc2ncnc3nc[nH]c23)no1 | 101% | 92.3% | 90.6% | 92.6% | 106% | 102% | 94.3% | 100% | 103% | 104%
CCc1nc(C)cn1C(=O)OCc1nc2nc(Cl)nc(N3CCOCC3)c2[nH]1 | 28.9% | -75% (active) | 64.2% | 47.9% | 13.9% | -50.2% (active) | -75.5% (active) | 15.1% | -77.4% (active) | -84.5% (active)
Clc1nc(Nc2ccccc2)nc(Nc2ccccc2)n1 | 103% | 91.2% | 96.3% | 81.5% | 109% | 77.9% | 83.8% | 104% | 84.4% | 108%
C#CCNC(=O)[C@H](Cc1ccccc1)NC(=O)[C@]12CC[C@@H](C(=C)C)[C@@H]1[C@H]1CC[C@@H]3[C@@]4(C)Cc5c([nH]c6ccccc56)C(C)(C)[C@@H]4CC[C@@]3(C)[C@]1(C)CC2 | 94.9% | 90.2% | 93.9% | 95.2% | 104% | 69.7% | 87.9% | 84.7% | 87.8% | 97.8%
COc1ccc(Cn2nc(-c3ccccc3)c3c2CCc2cnoc2-3)cc1 | 60.3% | 105% | 101% | 83.5% | 80.5% | 61.1% | 70.3% | 69.4% | 79.4% | 88.6%
COc1ccc2c(c1)c(CC(=O)NCCOCCOCC(=O)Nc1ccc(OC)c(C(N)=O)c1O)c(C)n2C(=O)c1ccc(Cl)cc1 | 90.1% | 91.5% | 92.7% | 88.8% | 101% | 91.3% | 81.3% | 85.7% | 73.8% | 109%
COc1ccc(/C(C)=N/NC(=O)CSc2nc3ccccc3c(=O)n2Cc2ccc(S(N)(=O)=O)cc2)c(OC)c1 | 101% | 93.9% | 94.8% | 100% | 102% | 112% | 96% | 102% | 105% | 118%
Clc1ccc(C2CC(c3cccc(Nc4ccncc4)c3)=NN2c2ccccc2)cc1 (stereo not given) | 84.3% | 93.1% | 69.7% | 0.979% (active) | -70.5% (active) | 55.8% | -39.1% (active) | 27.3% | -94.3% (active) | -63.6% (active)
NC(=O)c1cccc(-c2ccccc2N2CCCCC2)c1 | 103% | 98.9% | 91% | 99.5% | 108% | 103% | 85.7% | 99.1% | 85.3% | 121%
c1ccc(Cn2nc3c(c2-c2ccccc2)-c2oncc2CC3)cc1 | 87.5% | 103% | 113% | 105% | 102% | 62.3% | 76% | 90.5% | 105% | 113%
CCCCCOc1ccc(/C=N/Nc2cc(C)nc3ccc(Br)cc23)cc1 | 75.1% | 91.5% | 65.1% | 58.1% | -57.9% (active) | 69.7% | 1.99% (active) | 2.38% (active) | -90.9% (active) | -50.4% (active)
CC[N+](CC)(CCCC(C)[N+]1(Cc2ccccc2)C(C)=CC=C1C)Cc1ccccc1 (stereo not given) | 72.3% | 81.2% | 96.7% | 98.1% | 97% | 55.3% | 75% | 100% | 99.5% | 67.9%
COc1cc2nc(-c3ccc(C(F)(F)F)cc3)cc(OCCN3CCCC3)c2cc1OC | 80.9% | 82.7% | 88.9% | 83.6% | 68.1% | 60.7% | 95.7% | 93.5% | 76.4% | 77.9%
CN(Cc1ccccc1)c1nc(Cl)c(C2CC(c3ccc(Cl)cc3)=Cc3[nH][nH]c(=O)c32)s1 (stereo not given) | 98.3% | 97.1% | 110% | 101% | 92.7% | 102% | 89.7% | 107% | 89.4% | 124%
COc1ccc(-c2nc(SC)nc(N3CCOCC3)c2C#N)cc1 | 98.6% | 95.4% | 102% | 88.5% | 109% | 71.2% | 84% | 95.2% | 76.8% | 99%
